In PubChem BioAssay (EPA / NIEHS):
Values joined by “and” are separate entries in the source; they are usually repeats but may differ in a detail not shown here. Equal entries are not always repeated. Inconclusive results are not listed. More than one record can exist for a structure, and the calls need not agree. Active and inactive are the calls of the source. The calls were made as follows, unless noted: active = hit-call score of the fitted dose curve at least 0.9, where 1 is the maximum; inconclusive = response in the unintended direction; inactive = score below 0.9.

What was measured:
[1] = ATG_TGFb_CIS: Attagene CIS-FACTORIAL HepG2 Assay for human Transforming Growth Factor (TGF) (AID 2282967; active = hit-call score of the fitted dose curve at least 0.9, where 1 is the maximum; inactive = score below 0.9); conditions: HepG2 Attagene CIS TGFb reporter, mRNA transcription; actives raise or lower the signal
Summary of the method: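 HepG2 cells transiently transfected with cis-promoter-driven multiplexed reporter units; 24 h compound exposure. Reporter mRNA measured by RT-PCR, 6-FAM labeling, HpaI digestion and capillary electrophoresis; bidirectional fit versus DMSO baseline.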

[2] = ATG_VDRE_CIS: Attagene CIS-FACTORIAL HepG2 Assay for human Vitamin D Receptor Element (VDRE) (AID 2282968; active = hit-call score of the fitted dose curve at least 0.9, where 1 is the maximum; inactive = score below 0.9); conditions: HepG2 VDRE cis-reporter transcription, actives raise or lower the signal
Summary of the method: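 Steps: transfect HepG2 with multiple reporter transcription units; dose chemicals 24 h; isolate RNA; RT-PCR; label with 6-FAM primer extension; HpaI digest; capillary electrophoresis. Curves fitted both directions against DMSO.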

[3] = molecular target: Estrogen receptor (Homo sapiens) (UniProt P03372); assay: ATG_ERa_TRANS: Attagene TRANS-FACTORIAL HepG2 Assay for human Estrogen Receptor alpha (ERa) (AID 2282970); conditions: HepG2 Attagene TRANS ERa GAL4 reporter, mRNA
Chain of Estrogen receptor (Homo sapiens) (P03372 whole entry, looked up, the tested form may be a part): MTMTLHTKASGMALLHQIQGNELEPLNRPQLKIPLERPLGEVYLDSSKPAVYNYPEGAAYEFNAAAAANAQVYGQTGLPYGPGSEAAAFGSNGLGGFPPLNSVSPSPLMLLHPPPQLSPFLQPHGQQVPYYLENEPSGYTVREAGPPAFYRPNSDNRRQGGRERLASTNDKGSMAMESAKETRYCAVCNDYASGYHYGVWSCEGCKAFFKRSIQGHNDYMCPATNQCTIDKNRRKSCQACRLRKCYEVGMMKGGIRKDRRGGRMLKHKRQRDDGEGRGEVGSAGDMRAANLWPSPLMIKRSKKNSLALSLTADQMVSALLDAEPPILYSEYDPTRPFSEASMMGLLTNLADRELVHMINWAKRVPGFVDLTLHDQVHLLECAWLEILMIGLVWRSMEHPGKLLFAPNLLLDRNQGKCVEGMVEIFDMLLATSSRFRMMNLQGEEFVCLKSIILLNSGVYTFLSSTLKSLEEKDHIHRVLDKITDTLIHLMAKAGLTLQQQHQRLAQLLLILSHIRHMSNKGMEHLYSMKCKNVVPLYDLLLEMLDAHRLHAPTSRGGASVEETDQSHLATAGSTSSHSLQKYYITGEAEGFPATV
Summary of the method: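 Liver-derived HepG2 cells expressing chimeric nuclear receptor-Gal4 proteins from transient transfection were exposed for 24 hours. Gain of reporter mRNA signal versus DMSO, read by capillary electrophoresis of FAM-labelled PCR products, was recorded.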

[4] = molecular target: Steroid hormone receptor ERR1 (Homo sapiens) (UniProt P11474); assay: ATG_ERRa_TRANS: Attagene TRANS-FACTORIAL HepG2 Assay for human Estrogen-Related Receptor alpha (ERRa) (AID 2282971); conditions: HepG2 Attagene TRANS reporter, ERRa transactivation
Chain of Steroid hormone receptor ERR1 (Homo sapiens) (P11474 whole entry, looked up, the tested form may be a part): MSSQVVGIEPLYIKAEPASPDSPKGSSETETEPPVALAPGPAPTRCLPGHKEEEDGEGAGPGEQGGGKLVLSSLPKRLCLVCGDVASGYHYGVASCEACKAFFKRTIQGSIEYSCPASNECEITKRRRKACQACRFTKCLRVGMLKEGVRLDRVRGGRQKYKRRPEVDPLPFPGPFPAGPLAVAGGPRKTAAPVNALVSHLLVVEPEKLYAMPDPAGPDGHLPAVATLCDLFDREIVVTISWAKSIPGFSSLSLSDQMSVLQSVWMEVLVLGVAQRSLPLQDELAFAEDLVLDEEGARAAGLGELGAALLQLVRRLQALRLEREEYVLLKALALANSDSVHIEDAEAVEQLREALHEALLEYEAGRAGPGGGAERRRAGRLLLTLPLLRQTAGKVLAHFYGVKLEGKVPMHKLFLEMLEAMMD
Summary of the method: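 Reporter transcript induction was quantified by RT-PCR and capillary electrophoresis of FAM-labelled, HpaI-cut products after 24 h treatment of HepG2 cells carrying transiently transfected GAL4-UAS reporter units and an exogenous ERRa-Gal4 fusion; activity scored as increase over DMSO.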

[5] = molecular target: X-box-binding protein 1 (Homo sapiens) (UniProt P17861); assay: ATG_Xbp1_CIS: Attagene CIS-FACTORIAL HepG2 Assay for human X-box Binding Protein 1 (XBP1) (AID 2282972; active = hit-call score of the fitted dose curve at least 0.9, where 1 is the maximum; inactive = score below 0.9); conditions: HepG2 XBP1 cis-element reporter, Attagene multiplex; actives raise or lower the signal
Chain of X-box-binding protein 1 (Homo sapiens) (P17861 whole entry, looked up): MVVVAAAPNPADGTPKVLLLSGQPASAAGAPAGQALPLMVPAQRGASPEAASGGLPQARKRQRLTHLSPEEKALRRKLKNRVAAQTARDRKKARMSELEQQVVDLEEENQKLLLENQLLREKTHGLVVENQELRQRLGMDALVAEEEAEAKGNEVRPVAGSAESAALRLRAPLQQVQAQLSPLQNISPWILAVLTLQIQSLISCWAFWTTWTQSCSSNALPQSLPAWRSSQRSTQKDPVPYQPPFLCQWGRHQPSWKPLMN
Summary of the method: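 Reporter transcripts were quantified by RT-PCR with fluorescent primer extension and capillary electrophoresis after 24 h chemical exposure. Cells: transiently transfected HepG2 carrying cis-regulated reporter constructs; data fitted bidirectionally relative to DMSO.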

[6] = ATG_Hpa5_TRANS: Attagene TRANS-FACTORIAL HepG2 Assay for human GAL4-Hpa5 Hepatocyte Transcription Factor Basal Promoter (AID 2282975); conditions: HepG2 Attagene GAL4-Hpa5 transcription reporter;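 also: hits are increases in reporter mRNA over DMSO baseline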
Summary of the method: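 Gain-of-signal versus DMSO is fitted for reporter mRNA quantified by RT-PCR and capillary electrophoresis after 24 h exposure. This endpoint is an internal background marker in transiently transfected HepG2 cells carrying GAL4-UAS reporter units.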

[7] = molecular target: Estrogen-related receptor gamma (Homo sapiens) (UniProt P62508); assay: ATG_ERRg_TRANS: Attagene TRANS-FACTORIAL HepG2 Assay for human Estrogen-Related Receptor gamma (ERRg) (AID 2282977); conditions: HepG2 Attagene TRANS reporter, ERRg transactivation;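 also: hits increase reporter signal over DMSO so potencies reflect activators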
Chain of Estrogen-related receptor gamma (Homo sapiens) (P62508 whole entry, looked up, the tested form may be a part): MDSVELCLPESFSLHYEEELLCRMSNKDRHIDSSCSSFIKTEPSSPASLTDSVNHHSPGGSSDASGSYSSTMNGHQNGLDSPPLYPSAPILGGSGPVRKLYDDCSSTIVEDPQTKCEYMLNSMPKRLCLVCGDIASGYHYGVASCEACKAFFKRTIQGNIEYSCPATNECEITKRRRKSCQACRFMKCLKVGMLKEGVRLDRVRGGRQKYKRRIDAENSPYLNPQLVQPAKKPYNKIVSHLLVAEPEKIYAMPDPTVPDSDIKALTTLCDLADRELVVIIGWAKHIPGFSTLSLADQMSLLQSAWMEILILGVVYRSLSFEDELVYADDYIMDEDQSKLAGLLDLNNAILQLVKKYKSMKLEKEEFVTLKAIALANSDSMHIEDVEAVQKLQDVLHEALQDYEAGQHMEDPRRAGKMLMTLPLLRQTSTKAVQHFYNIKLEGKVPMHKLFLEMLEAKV
Summary of the method: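 Induction of reporter transcripts through a chimeric NR-Gal4 protein is quantified in transfected human HepG2 liver cells after 24 h chemical exposure, using RT-PCR with capillary electrophoresis detection and DMSO as baseline.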

[8] = ATG_M_19_TRANS: Attagene TRANS-FACTORIAL HepG2 Assay for M19 Transcription Factor (Internal Marker) (AID 2282974); conditions: HepG2 Attagene TRANS-FACTORIAL M19 internal marker reporter
Summary of the method: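 Measured here: internal-marker reporter transcript from HepG2 cells transfected with MRTUs, harvested at 24 h. cDNA PCR products were 6-FAM labelled by primer extension, cut with HpaI for 2 h at 37 C, and resolved by CE.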

[9] = molecular target: Glucocorticoid receptor (Homo sapiens) (UniProt P04150); assay: ATG_GR_TRANS: Attagene TRANS-FACTORIAL HepG2 Assay for human Glucocorticoid Receptor (GR) (AID 2282978); conditions: HepG2 Attagene TRANS GR reporter, mRNA transcription;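 also: activators score as hits since higher reporter transcript over DMSO is fitted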
Chain of Glucocorticoid receptor (Homo sapiens) (P04150 whole entry, looked up, the tested form may be a part): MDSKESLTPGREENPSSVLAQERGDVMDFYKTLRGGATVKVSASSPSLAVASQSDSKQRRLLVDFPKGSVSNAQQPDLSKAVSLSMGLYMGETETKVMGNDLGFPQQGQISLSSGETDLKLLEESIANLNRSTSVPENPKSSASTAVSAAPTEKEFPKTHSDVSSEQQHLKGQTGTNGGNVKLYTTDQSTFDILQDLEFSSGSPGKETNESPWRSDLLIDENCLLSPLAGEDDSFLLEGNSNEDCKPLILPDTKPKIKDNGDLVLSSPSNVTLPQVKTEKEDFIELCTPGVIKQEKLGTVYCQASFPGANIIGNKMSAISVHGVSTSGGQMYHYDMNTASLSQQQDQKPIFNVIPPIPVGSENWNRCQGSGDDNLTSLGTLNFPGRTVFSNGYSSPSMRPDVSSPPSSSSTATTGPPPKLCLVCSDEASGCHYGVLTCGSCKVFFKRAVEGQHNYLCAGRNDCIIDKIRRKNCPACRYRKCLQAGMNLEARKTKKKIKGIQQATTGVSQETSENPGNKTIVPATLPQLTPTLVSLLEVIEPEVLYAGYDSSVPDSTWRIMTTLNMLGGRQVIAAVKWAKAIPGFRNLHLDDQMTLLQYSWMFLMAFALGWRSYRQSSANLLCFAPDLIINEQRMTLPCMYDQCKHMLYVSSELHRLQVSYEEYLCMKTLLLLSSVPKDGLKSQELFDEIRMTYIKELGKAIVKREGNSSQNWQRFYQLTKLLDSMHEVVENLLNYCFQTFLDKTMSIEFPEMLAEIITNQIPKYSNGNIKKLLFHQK
Summary of the method: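 Measurement of GAL4-UAS-driven reporter mRNA in human HepG2 liver cells 24 h post-dosing, using RT-PCR with fluorescent labelling and capillary electrophoresis; the transfected constructs report exogenous NR-GAL4 chimera activity, fitted upward against DMSO.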

[10] = ATG_GAL4_TRANS: Attagene TRANS-FACTORIAL HepG2 Assay for GAL4 (Internal Marker) (AID 2282976); conditions: HepG2 Attagene TRANS GAL4 internal marker reporter
Summary of the method: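 First, HepG2 cells were transfected with reporter units under GAL4-UAS control. Next, they were treated with chemical for 24 h. Finally, RNA was reverse-transcribed, PCR-amplified, FAM-labelled and resolved by capillary electrophoresis, with induction scored against DMSO.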

Measured: AC50

CCCN(CCC)c1c([N+](=O)[O-])cc(C(F)(F)F)c(N)c1[N+](=O)[O-]
active: [2] 3.57 µM | [3] 5.67 µM
inactive: [1] | [4] | [5] | [6] | [7]

O=C(O)C1(C(=O)Nc2ccc(Cl)cc2Cl)CC1
inactive: [1] | [2] | [3] | [5] | [8]

C#CCOC(=O)[C@@H](C)Oc1ccc(Oc2ncc(Cl)cc2F)cc1
inactive: [1] | [2] | [3] | [4] | [5] | [9]

O=C(O)c1ccccc1
inactive: [1] | [2] | [3] | [5] | [8]

CC(C)(c1ccc(O)cc1)c1ccc(O)cc1
inactive: [1] | [4] | [5] | [8] | [10] | [7]
active: [1] 43.6 µM

OB(O)O
not listed: [10]
inactive: all other assays above

N#CSCSc1nc2ccccc2s1
active: [1] 1.52 µM | [5] 14.3 µM
inactive: [1] | [2] | [3] | [5] | [6] | [9]

COC(=O)c1cccc(C)c1S(=O)(=O)NC(=O)Nc1nc(OCC(F)(F)F)nc(N(C)C)n1
not listed: [10]
inactive: all other assays above

CCCCC(CC)CN1C(=O)C2C3C=CC(C3)C2C1=O (stereo not drawn)
active: [2] 23.8 µM | [3] 50 µM
not listed: [6] | [7]
inactive: all other assays above

CCN(CC)C(=O)c1cccc(C)c1
inactive: all assays above

CCC(C)OC(=O)N1CCCCC1CCO (stereo not drawn)
active: [2] 46.5 µM
inactive: [1] | [2] | [5] | [8] | [7]

c1ccc(Nc2ccccc2)cc1
inactive: [1] | [2] | [4] | [5] | [6] | [7]
active: [2] 100 µM

CCCCOC(=O)[C@@H](C)Oc1ccc(Oc2ccc(C(F)(F)F)cn2)cc1
not listed: [4] | [7] | [10]
inactive: all other assays above

CC(C)CCCCCCc1ccc(O)cc1
inactive: [1] | [2] | [5] | [8] | [10] | [9]
active: [2] 2.96 µM and 11.1 µM and 10.3 µM | [3] 735 nM [middle of 4 runs] | [5] 16.6 µM and 19.4 µM and 18.5 µM | [9] 42.2 µM

CCOC(=O)COc1cc(-n2ncc(C(F)(F)F)c(C)c2=O)c(F)cc1Cl
inactive: [1] | [2] | [3] | [5] | [8] | [6]

CCCCOC(=O)C(C)Oc1ccc(Oc2ccc(C(F)(F)F)cn2)cc1 (stereo not drawn)
inactive: [1] | [2] | [3] | [5] | [8] | [6]

CC1(C)C(C=C(Cl)Cl)C1C(=O)OCc1cccc(Oc2ccccc2)c1 (stereo not drawn)
inactive: [1] | [5] | [8] | [10] | [9]
active: [2] 10 µM | [3] 25.9 µM

CCN(Cc1c(F)cccc1Cl)c1c([N+](=O)[O-])cc(C(F)(F)F)cc1[N+](=O)[O-]
active: [2] 1.87 µM | [3] 3.08 µM
not listed: [9]
inactive: all other assays above

CC(=O)S[C@@H]1CC2=CC(=O)CC[C@]2(C)[C@H]2CC[C@@]3(C)[C@@H](CC[C@@]34CCC(=O)O4)[C@H]12
active: [2] 25 µM [middle of 4 runs] | [5] 38.7 µM and 21.9 µM and 4.9 µM
inactive: [1] | [2] | [3] | [5] | [8] | [10] | [9]

CCCCCOC(=O)COc1cc(N2C(=O)C3=C(CCCC3)C2=O)c(F)cc1Cl
not listed: [4] | [7] | [10]
inactive: all other assays above

C#C[C@]1(O)CC[C@H]2[C@@H]3CCC4=CC(=O)CC[C@@H]4[C@H]3CC[C@@]21CC
active: [2] 27.6 µM
inactive: [1] | [2] | [5] | [8] | [10] | [9]

CCOC(=O)c1ccc(O)cc1
inactive: [1] | [2] | [5] | [8] | [10] | [9]
active: [2] 42.8 µM | [5] 100 µM

COc1c(Cl)ccc(Cl)c1C(=O)O
inactive: [1] | [2] | [3] | [5] | [8]

CCC(O)=C1C(=O)CC(C(=O)O)CC1=O (stereo not drawn)
not listed: [6] | [7] | [10]
inactive: all other assays above

O=C(c1ccccc1)C1CCCCC1
inactive: [1] | [2] | [4] | [5] | [8] | [10] | [9]
active: [2] 42.8 µM | [3] 25.3 µM [middle of 4 runs]

Cc1nn(C)c(Oc2ccccc2)c1C=NOCc1ccc(C(=O)OC(C)(C)C)cc1
inactive: [3] | [4] | [8] | [7]
active: [1] 3.15 µM | [2] 0.698 µM | [5] 0.0386 µM

S=C(S)NCCNC(=S)S.[Mn+2].[S-]C([S-])=NCCN=C([S-])[S-].[Zn+2]
active: [2] 30.3 µM and 11.4 µM
inactive: [1] | [2] | [5] | [8] | [6] | [9]
